Test [1] has as its target Ubiquitin carboxyl-terminal hydrolase 1 (Homo sapiens) (UniProt O94782). As to the kind of experiment: Inhibitors of USP1/UAF1: Pilot qHTS (AID 504865).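 Further: rhodamine fluorescence freed from ubiquitin-rhodamine substrate followed over time; top concentration of the series differs between compounds; nearly all actives have a fitted effect of over 35% in size.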 In outline: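 In 50mM HEPES pH 7.8 containing 0.5mM EDTA, 1mM TCEP, 0.1 mg/ml BSA and 0.01% Tween-20, 1nM USP1/UAF1 is exposed to compound for 15 min, then Ub-Rho (150nM final) is added and fluorescence is read over time.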

A short description of test [2]: S16 Schwann cell viability assay (CellTiter-Glo assay) (AID 624031).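 Further: cellular ATP luminescence as a viability measure; nearly all actives have a fitted effect of over 70% in size.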 In outline:
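Untransfected S16 rat Schwann cells; compound 24 h, 37 °C/5% CO2; CellTiter-Glo ATP luminescence. % activity vs no-cell wells and DMSO controls (0%); concentration-effect curves classed by r2, response magnitude, activity.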

The test system of the next test is CP260. Kind of test: qHTS profiling for inhibitors of Plasmodium falciparum proliferation (AID 504749). Further: nearly all actives have a fitted effect of over 60% in size. Further: potency means the concentration at half of the fitted maximal effect. The settings on record: P. falciparum in erythrocytes, SYBR Green DNA, 72 h; series mostly up to 28.7 µM. In outline: (§1)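 SYBR Green fluorescence of parasite DNA, read after lysis and overnight dark incubation, measured growth over 72 h in erythrocyte culture at 0.3% parasitemia and 2.5% hematocrit. Data normalised to DMSO and 0.29 uM artemisinin, with plate-drift correction.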

The test system of the next test is Dd2. The test is described as above. The settings on record: P. falciparum in erythrocytes, SYBR Green DNA, 72 h; series mostly up to 28.7 µM. The essentials:
as §1

The next test has as its system ICS. The test is described as above. The settings on record: P. falciparum in erythrocytes, SYBR Green DNA, 72 h; series mostly up to 28.7 µM. In outline: as §1
The subject of a further test is PC15. The description is as above. The settings on record: P. falciparum in erythrocytes, SYBR Green DNA, 72 h; series mostly up to 28.7 µM. The essentials:
as §1

Another test relates to CP297. The description is as above. The settings on record: P. falciparum in erythrocytes, SYBR Green DNA, 72 h; series mostly up to 28.7 µM. The essentials: as §1
The next test deals with DFO2036. Described as above. To be noted: P. falciparum in erythrocytes, SYBR Green DNA, 72 h; series mostly up to 28.7 µM. The essentials:
as §1

Another test concerns DIV14. The description is as above. The settings on record: P. falciparum in erythrocytes, SYBR Green DNA, 72 h; series mostly up to 28.7 µM. In outline:
as §1

Another test deals with DIV30. The test is described as above. The settings on record: P. falciparum in erythrocytes, SYBR Green DNA, 72 h; series mostly up to 28.7 µM. In outline: as §1
The next test has as its system GB4. Described as above. The settings on record: P. falciparum in erythrocytes, SYBR Green DNA, 72 h; series mostly up to 28.7 µM. In outline:
as §1

A further test relates to P94_40. The test is described as above. The settings on record: P. falciparum in erythrocytes, SYBR Green DNA, 72 h; series mostly up to 28.7 µM. In outline:
as §1

A further test has as its system PAD. Described as above. The settings on record: P. falciparum in erythrocytes, SYBR Green DNA, 72 h; series mostly up to 28.7 µM. In outline: as §1
In the next test the test system is CP192. The test is described as above. The settings on record: P. falciparum in erythrocytes, SYBR Green DNA, 72 h; series mostly up to 28.7 µM. In outline: as §1
The test system of a further test is CP194. Described as above. To be noted: P. falciparum in erythrocytes, SYBR Green DNA, 72 h; series mostly up to 28.7 µM. The essentials:
as §1

Another test deals with CP201. The test is described as above. To be noted: P. falciparum in erythrocytes, SYBR Green DNA, 72 h; series mostly up to 28.7 µM. In outline: as §1
Another test has as its system CP203. The description is as above. The settings on record: P. falciparum in erythrocytes, SYBR Green DNA, 72 h; series mostly up to 28.7 µM. The essentials: as §1
A further test has as its system CP211. The test is described as above. The settings on record: P. falciparum in erythrocytes, SYBR Green DNA, 72 h; series mostly up to 28.7 µM. The essentials: as §1
The next test deals with CP262. The description is as above. To be noted: P. falciparum in erythrocytes, SYBR Green DNA, 72 h; series mostly up to 28.7 µM. The essentials: as §1
In a further test the test system is CP315. Described as above. The settings on record: P. falciparum in erythrocytes, SYBR Green DNA, 72 h; series mostly up to 28.7 µM. The essentials: as §1

Inconclusive results are not listed. The source made the active and inactive calls. The call rests on the fitted dose curve; in most records, active means well fitted curve in the direction sought with a large enough effect; inconclusive means small, poorly fitted or top-dose-only effect, or another doubt; inactive means no such curve, though single readings can be large; an effect the other way counts as inactive or inconclusive.

Chain of Ubiquitin carboxyl-terminal hydrolase 1 (Homo sapiens) (O94782 whole entry, looked up): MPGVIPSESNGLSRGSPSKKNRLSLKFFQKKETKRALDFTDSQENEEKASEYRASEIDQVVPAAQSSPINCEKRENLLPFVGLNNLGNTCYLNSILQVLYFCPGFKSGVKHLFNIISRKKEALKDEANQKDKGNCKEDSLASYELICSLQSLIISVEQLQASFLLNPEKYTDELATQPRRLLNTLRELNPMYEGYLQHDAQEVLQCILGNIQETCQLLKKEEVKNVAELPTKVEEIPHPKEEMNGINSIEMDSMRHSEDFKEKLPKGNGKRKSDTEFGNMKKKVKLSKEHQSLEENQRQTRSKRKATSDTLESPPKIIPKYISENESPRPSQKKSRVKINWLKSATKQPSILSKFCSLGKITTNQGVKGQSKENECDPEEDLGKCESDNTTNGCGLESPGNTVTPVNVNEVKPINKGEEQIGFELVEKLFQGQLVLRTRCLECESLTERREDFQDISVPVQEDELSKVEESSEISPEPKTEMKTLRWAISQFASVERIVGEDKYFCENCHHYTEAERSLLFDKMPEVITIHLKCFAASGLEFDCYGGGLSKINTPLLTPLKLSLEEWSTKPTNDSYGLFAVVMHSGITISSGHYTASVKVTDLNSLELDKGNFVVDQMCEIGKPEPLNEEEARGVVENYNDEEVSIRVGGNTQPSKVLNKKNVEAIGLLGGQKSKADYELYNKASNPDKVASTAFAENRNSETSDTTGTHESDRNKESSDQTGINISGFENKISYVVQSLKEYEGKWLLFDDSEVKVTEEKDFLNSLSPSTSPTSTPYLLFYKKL

On to `O=C1CC2OCC=C3CN4CC[C@]56c7ccccc7N1C5C2[C@H]3C[C@H]46` (stereo partly drawn), for which the Potency result (in test [1]; in [2]; in the test on ICS; in the test with PC15) was “inactive” each time. Besides, the Potency in the test with CP260 and in the test with Dd2 was 11.2 µM (active) in each case.

On to `CCC/C=C/C=C/C(=O)OC1/C(=C/C(=O)OC)CC2CC(C(C)O)OC(=O)CC(O)CC3CC(OC(C)=O)C(C)(C)C(O)(CC4C/C(=C/C(=O)OC)CC(/C=C\C(C)(C)C1(O)O2)O4)O3` (stereo not drawn), for which the Potency result in test [2] was “inactive”. For the same compound, the Potency in the test on CP260 was 2.82 µM (active); in the test on CP297, 1.69 µM (active); with DFO2036 it was 1.26 µM (active); with DIV14 it was 1.07 µM (active); in the test with DIV30, 1.07 µM (active); with Dd2, 2.24 µM (active). For the same compound, the Potency is 1.51 µM (active) with GB4; 0.562 µM (active) in the test with ICS; 2.24 µM (active) in the test on P94_40; 1.78 µM (active) in the test with PAD; 2.24 µM (active) in the test with PC15.

Regarding `CCCCCC(O)C1C(=O)OC(C)C(O)\C=C/C=C\C=C/C=C\C=C(\C)C(O)C(O)C(O)CC(O)CC(O)CC(O)CC(O)CC1O` (stereo not drawn), the Potency result (in [1]; in test [2]; with CP192; in the test on CP194; with CP201; in the test with CP203) was “inactive” throughout. In addition, the Potency result in the test with CP211, in the test with CP260, with CP262, in the test on CP297, with CP315 and in the test on DFO2036 was “inactive” each time. In addition, the Potency entry in the test on DIV14, in the test with DIV30, in the test on Dd2, with GB4, with ICS and with P94_40 was “inactive” throughout. Besides, the Potency entry in the test on PAD and with PC15 was “inactive” in each case.

On to `COc1ccc2c3c1O[C@H]1[C@@H](O)C=C[C@H]4C(C2)NCCC341` (stereo partly drawn), for which the Potency result (in [1]; in test [2]; in the test on CP192; with CP194; with CP201; in the test on CP203) was “inactive” in each case. Further, the Potency result in the test with CP211, in the test with CP260, in the test on CP262, with CP297, in the test on CP315 and in the test with DFO2036 was “inactive” throughout. For the same compound, the Potency entry with DIV14, in the test on DIV30, in the test with Dd2, in the test on GB4, in the test with ICS and in the test with P94_40 was “inactive” each time. The Potency result in the test on PAD and with PC15 was “inactive” each time.

As to `OCC(O)[C@H]1O[C@@H]2O[C@H](C(Cl)(Cl)Cl)O[C@@H]2[C@H]1O` (stereo partly drawn), the Potency entry (in test [1]; in [2]; in the test with CP192; with CP194; in the test on CP201; in the test with CP203) was “inactive” throughout. Moreover, the Potency entry in the test on CP211, with CP260, in the test with CP262, with CP297, with CP315 and in the test with DFO2036 was “inactive” in each case. Also, the Potency result in the test on DIV14, in the test on DIV30, in the test on Dd2, with GB4, with ICS and with P94_40 was “inactive” throughout. Further, the Potency result with PAD and in the test with PC15 was “inactive” each time.

In the case of `C=CC[N+]1(C)CCC23c4c5ccc(O)c4O[C@H]2C(=O)CC[C@@]3(O)C1C5` (stereo partly drawn), the Potency entry (in test [1]; in test [2]; with CP192; with CP194; with CP201; with CP203) was “inactive” each time. The Potency result in the test with CP211, in the test on CP260, in the test on CP262, in the test with CP297, in the test on CP315 and with DFO2036 was “inactive” each time. Moreover, the Potency entry in the test with DIV14, in the test with DIV30, with Dd2, with GB4, in the test on ICS and with P94_40 was “inactive” throughout. Also, the Potency entry with PAD and in the test with PC15 was “inactive” throughout.

Values taken from PubChem BioAssay (NCATS).
